Measurements: the supplement of paper PMC8975748
Where a name gives a salt, the structure may show the parent alone.

The compounds below were run on Saccharomyces cerevisiae BY4741 SeMeCo community (assay: z-score of prototroph abundance vs DMSO median; higher = larger share of this subpopulation than in DMSO controls). Conditions: 10 µM; 24 h; SM minimal medium; subpopulation (auxotrophy): Prototroph.
In short: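 A community of Saccharomyces cerevisiae BY4741 was built from four plasmids that each restored one auxotrophy and encoded a distinct fluorescent protein. Pre-grown overnight to OD600 1.0 and diluted to 0.3, it was dispensed at 70 µl into 384-well plates acoustically predosed with library drugs for a final 10 µM, and grown 24 h in minimal SM medium. Cells were then paraformaldehyde-fixed and imaged by automated confocal microscopy. Thresholds and autofluorescence correction came from single-auxotroph fluorescent strains, and each subpopulation's abundance was scored as a z-score relative to the vehicle-well median.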

First: NC(=O)N1c2ccccc2CC(=O)c2ccccc21 [Oxcarbazepine]
Second: CN1CCOC(c2ccccc2)c2ccccc2C1 (stereo not given) [Nefopam HCl]
The “z-score of prototroph abundance” value of the first is higher: 0.37 for the first, 0.32 for the second.

Compared with `CC(=O)OCC1=C(C(=O)O)N2C(=O)[C@@H](NC(=O)CSc3ccncc3)[C@H]2SC1` [Cephapirin Benzathine], `C[C@@H](O)[C@H]1C(=O)N2C(C(=O)O)=C(S[C@@H]3CN[C@H](C(=O)Nc4cccc(C(=O)O)c4)C3)[C@H](C)[C@H]12` [Ertapenem sodium] is higher in “z-score of prototroph abundance” value: -0.46 for the first, 0.33 for the second.

Compared with `COc1ccc(C[C@H](N)C(=O)N[C@H]2[C@@H](O)[C@H](n3cnc4c(N(C)C)ncnc43)O[C@@H]2CO)cc1` [Puromycin 2HCl], `NC(=O)c1ncn([C@@H]2O[C@H](CO)[C@@H](O)[C@H]2O)n1` [Ribavirin] is higher in “z-score of prototroph abundance” value: -0.54 for the first, -0.16 for the second.

Going from `OCc1ccccc1O[C@@H]1O[C@H](CO)[C@@H](O)[C@H](O)[C@H]1O` [Salicin] to `CCC[C@@H]1C[C@@H](C(=O)N[C@@H]([C@H]2O[C@H](SC)[C@H](O)[C@@H](O)[C@H]2O)[C@@H](C)O)N(C)C1` [Lincomycin HCl], the “z-score of prototroph abundance” value rises from 0.58 to 0.69.

Compared with `O=C(CCCN1CCC(O)(c2ccc(Cl)cc2)CC1)c1ccc(F)cc1` [Haloperidol], `Clc1ccc(C(Cn2ccnc2)OCc2ccsc2Cl)c(Cl)c1` (stereo not given) [Tioconazole] is lower in “z-score of prototroph abundance” value: 0.57 for the first, -7.82 for the second.

First: COc1cc(O)c(C(=O)Nc2nc(C(=O)NCCN(C(C)C)C(C)C)cs2)cc1OC [Acotiamide]
Second: COc1ccc(Cc2cnc(N)nc2N)cc1OC [Diaveridine]
The “z-score of prototroph abundance” value of the first is lower: -0.88 for the first, 0.22 for the second.

Going from `CC(=O)OCC(CCn1cnc2cnc(N)nc21)COC(C)=O` [Famciclovir] to `C#CCC(Cc1cnc2nc(N)nc(N)c2n1)c1ccc(C(=O)N[C@@H](CCC(=O)O)C(=O)O)cc1` (stereo not given in full) [Pralatrexate], the “z-score of prototroph abundance” value falls from 0.55 to 0.41.

Going from `CC[C@H]1OC(=O)[C@H](C)[C@@H](O[C@H]2C[C@@](C)(OC)[C@@H](O)[C@H](C)O2)[C@H](C)[C@@H](O[C@@H]2O[C@H](C)C[C@H](N(C)C)[C@H]2O)[C@](C)(O)C[C@@H](C)[C@@H]2N[C@@H](COCCOC)O[C@H]([C@H]2C)[C@]1(C)O` [Dirithromycin] to `CO[C@H]1C[C@@H]2CC[C@@H](C)[C@@](O)(O2)C(=O)C(=O)N2CCCC[C@H]2C(=O)O[C@H]([C@H](C)C[C@@H]2CC[C@@H](OP(C)(C)=O)[C@H](OC)C2)CC(=O)[C@H](C)/C=C(\C)[C@@H](O)[C@@H](OC)C(=O)[C@H](C)C[C@H](C)/C=C/C=C/C=C/1C` [Ridaforolimus (Deforolimus, MK-8669)], the “z-score of prototroph abundance” value falls from 0.11 to -18.3.

First: NNc1nncc2ccccc12 [Hydralazine HCl]
Second: CN1C2CCCC1CC(NC(=O)c1nn(C)c3ccccc13)C2 (stereo not given) [Granisetron]
The “z-score of prototroph abundance” value of the first is higher: 0.63 for the first, -0.04 for the second.

First: COc1cccc2c1C(=O)c1c(O)c3c(c(O)c1C2=O)CC(O)(C(=O)CO)CC3OC1CC(N)C(O)C(C)O1 (stereo not given) [Doxorubicin (Adriamycin) HCl]
Second: CCN1CCCC1CNC(=O)c1cc(S(N)(=O)=O)ccc1OC (stereo not given) [Sulpiride]
The “z-score of prototroph abundance” value of the first is lower: -3.54 for the first, 0.51 for the second.

First: CCCCC(F)(F)[C@@]1(O)CC[C@H]2[C@@H](CC(=O)[C@@H]2CCCCCCC(=O)O)O1 [Lubiprostone]
Second: CCCCCCCCN=C(N)NC(N)=NCc1ccc(Cl)c(Cl)c1 [Olanexidine Hydrochloride semihydrate]
The “z-score of prototroph abundance” value of the first is higher: 1.04 for the first, -19.3 for the second.

Compared with `Cc1c(Nc2ncccc2C(=O)O)cccc1C(F)(F)F` [Flunixin Meglumin], `Cc1onc(-c2ccccc2)c1-c1ccc(S(N)(=O)=O)cc1` [Valdecoxib] is higher in “z-score of prototroph abundance” value: 0.11 for the first, 1 for the second.

First: COc1ccc2[nH]c([S+]([O-])Cc3ncc(C)c(OC)c3C)nc2c1 (stereo not given) [Omeprazole Sodium]
Second: Cc1[nH]c(=O)c(C#N)cc1-c1ccncc1 [Milrinone]
The “z-score of prototroph abundance” value of the first is lower: 0.8 for the first, 1 for the second.

Going from `C#C[C@]1(OC(C)=O)CC[C@H]2[C@@H]3CCC4=C[C@@H](OC(C)=O)CC[C@@H]4[C@H]3CC[C@@]21C` [Ethynodiol diacetate] to `CCOc1cc(N)c([N+](=O)[O-])cc1C(=O)NC1CCN(CC2CC=CCC2)CC1` (stereo not given) [Cinitapride Hydrogen Tartrate], the “z-score of prototroph abundance” value falls from 0.6 to -1.19.

First: Cc1ccccc1C(OCCN(C)C)c1ccccc1 (stereo not given) [Orphenadrine Citrate]
Second: CC1(C)S[C@@H]2[C@H](NC(=O)[C@H](N)c3ccccc3)C(=O)N2[C@H]1C(=O)OCOC(=O)[C@@H]1N2C(=O)C[C@H]2S(=O)(=O)C1(C)C [Sultamicillin]
The “z-score of prototroph abundance” value of the first is higher: 0.04 for the first, -1.74 for the second.

First: CC1(C)[C@H](C(=O)O)N2C(=O)C[C@H]2S1(=O)=O [Sulbactam sodium]
Second: C[C@]1(Cn2ccnn2)[C@H](C(=O)O)N2C(=O)C[C@H]2S1(=O)=O [Tazobactam]
The “z-score of prototroph abundance” value of the first is lower: -0.92 for the first, -0.17 for the second.

Compared with `CCc1cc(C(N)=S)ccn1` [Ethionamide], `Nc1nc(N)nc(-c2cc(Cl)ccc2Cl)n1` [Irsogladine] is higher in “z-score of prototroph abundance” value: 0.06 for the first, 1.03 for the second.

In the case of `CCc1c2c(nc3ccc(OC(=O)N4CCC(N5CCCCC5)CC4)cc13)-c1cc3c(c(=O)n1C2)COC(=O)[C@]3(O)CC` [Irinotecan HCl Trihydrate], the “z-score of prototroph abundance” value is reported as -0.17.
